For 17 compounds, composite z-score and z-score results are on record in PubChem BioAssay.

Experiment [1] concerns Human papillomavirus type 1a protein E7 (residues 44-93). Briefly: small molecules binding HPV E7 44-93 – biochemical, small-molecule microarray, residues 44-93, 635 nm fluorescence, primary screen (AID 1108).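 Also: E7 fragment applied at 1 µg/mL in TBST for 1 h at 4 C; score combines spot fluorescence with its signal to noise ratio.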 Particulars: fluorescence 635 nm, higher = more signal.
Experiment [2] is described as follows: hepatitis C replication reporter changes, two-sided – Huh7 cells, luciferase reporter, HCV replication inhibitor project, primary screen (AID 1109).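 Also: huh7 hepatoma cells harbouring a luciferase neomycin HCV replicon reporter; luciferase luminescence as measure of HCV replicon replication; test concentration not given here.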 Particulars: Huh7 HCV replicon luciferase reporter, 48 h; higher = more signal. (Reporter assays use an easily measured gene product as a stand-in for the process of interest.)
Experiment [3] addresses Left-right determination factor 2 (Homo sapiens) (UniProt O00292). Briefly: small molecules binding LEFTY2 protein – biochemical, small-molecule microarray, 635 nm fluorescence scan, primary screen (AID 1110). The note with it: higher = more signal.
Experiment [4] concerns the target Calmodulin-1 (Homo sapiens) (UniProt P0DP23). Kind of experiment: small molecules binding calmodulin-1 with EGTA – biochemical, small-molecule microarray, Cy5-labelled CALM1, profiling panel (AID 1111).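 Also: labelled calmodulin applied in Tris saline Tween buffer holding calcium plus EGTA and DTT.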 Particulars: Cy5-CALM1 binding fluorescence, higher = more signal.
The target is the same in experiment [5]. Briefly: small molecules binding Ca-loaded calmodulin-1 – biochemical, small-molecule microarray, Cy5-labelled CALM1, plus calcium, artefact control for SMM control-protein annotation, profiling panel (AID 1112).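 Also: score merges spot fluorescence with signal to noise from triplicate slides.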 The note with it: Cy5-CALM1 binding fluorescence, higher = more signal.
Experiment [6] is described as follows: probe aWnt5a binding to arrayed compounds – biochemical, biotinylated probe, 635/667 nm fluorescence, primary screen (AID 1113).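 Also: score merges 667 nm fluorescence intensity with signal-to-noise per printed feature.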 Particulars: small-molecule microarray, higher = more signal.
Experiment [7] in a line: probe aShh binding to arrayed compounds – biochemical, biotinylated probe, 635/667 nm fluorescence, primary screen (AID 1114).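 Also: probe is biotin-labelled aShh protein from a stem cell growth factor screen; measures binding of labelled protein to compounds printed on the slide; score merges feature fluorescence at 667 nm with signal-to-noise.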 Particulars: small-molecule microarray, higher = more signal.
The nature of experiment [8]: probe aNog binding to arrayed compounds – biochemical, biotinylated probe, 635/667 nm fluorescence, primary screen (AID 1115).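 Also: probe is biotinylated aNog protein used at 0.15 µg/mL for 1 h at 4 C; z-score combines 667 nm fluorescence of each spot with its signal to noise.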 The note with it: small-molecule microarray, higher = more signal.
In experiment [9] the target is Torsin-1A-interacting protein 1 (Homo sapiens) (UniProt Q5JTV8). Briefly: compound microarray binding of lysate hLAP1 – cell lysate, small-molecule microarray, COS7 lysate, 635/667 nm fluorescence, primary screen (AID 1116). Particulars: 635 nm fluorescence, higher = more signal.
Torsin-1A-interacting protein 1 (Homo sapiens), sequence (Q5JTV8 whole entry, looked up): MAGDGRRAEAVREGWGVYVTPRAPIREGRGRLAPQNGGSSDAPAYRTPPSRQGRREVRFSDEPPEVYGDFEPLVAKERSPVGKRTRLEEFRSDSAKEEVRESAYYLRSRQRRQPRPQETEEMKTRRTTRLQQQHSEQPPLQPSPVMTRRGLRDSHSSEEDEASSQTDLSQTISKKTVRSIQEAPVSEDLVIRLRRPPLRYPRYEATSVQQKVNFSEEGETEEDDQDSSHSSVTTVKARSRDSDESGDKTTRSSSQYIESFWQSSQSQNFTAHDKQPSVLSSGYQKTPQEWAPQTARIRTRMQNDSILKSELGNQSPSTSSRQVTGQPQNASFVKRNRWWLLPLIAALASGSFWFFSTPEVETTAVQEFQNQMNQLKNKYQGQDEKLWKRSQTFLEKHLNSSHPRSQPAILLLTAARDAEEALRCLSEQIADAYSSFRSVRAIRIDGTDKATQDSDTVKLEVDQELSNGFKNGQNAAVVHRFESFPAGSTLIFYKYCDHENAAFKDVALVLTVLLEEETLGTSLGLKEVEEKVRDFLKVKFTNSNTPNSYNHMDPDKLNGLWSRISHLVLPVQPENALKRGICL
Experiment [10] has as its target Alpha-bungarotoxin (Bungarus multicinctus) (UniProt P60615). Briefly: compounds binding labelled alpha-BTX control protein – biochemical, small-molecule microarray, Alexa647 label, 635/667 nm fluorescence, artefact control for SMM control protein annotation, profiling panel (AID 1117). The note with it: alpha-BTX-A647 binding fluorescence, higher = more signal.

Left-right determination factor 2 (Homo sapiens), sequence (O00292 whole entry, looked up): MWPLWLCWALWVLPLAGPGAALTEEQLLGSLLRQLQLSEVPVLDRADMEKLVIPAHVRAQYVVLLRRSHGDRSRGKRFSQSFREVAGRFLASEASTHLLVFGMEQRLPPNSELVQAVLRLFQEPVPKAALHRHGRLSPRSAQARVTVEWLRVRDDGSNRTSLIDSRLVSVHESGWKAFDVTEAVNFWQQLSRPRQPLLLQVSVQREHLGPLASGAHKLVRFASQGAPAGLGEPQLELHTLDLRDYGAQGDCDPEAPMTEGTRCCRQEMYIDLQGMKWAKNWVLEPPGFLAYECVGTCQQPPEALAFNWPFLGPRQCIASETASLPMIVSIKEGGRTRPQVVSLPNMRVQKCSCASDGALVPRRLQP
Alpha-bungarotoxin (Bungarus multicinctus), sequence (P60615 whole entry, looked up): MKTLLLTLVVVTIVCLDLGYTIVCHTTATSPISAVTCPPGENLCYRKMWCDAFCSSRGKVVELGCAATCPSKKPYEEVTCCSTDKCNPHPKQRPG

Turning to `[N-]=[N+]=NCc1ccccc1C[C@@]1(C(N)=O)N=C(c2ccc(OCCCO)cc2)O[C@@H]1c1ccccc1N=[N+]=[N-]`, the composite z-score in experiment [1] is 1.05; in experiment [3], -0.654; in [4] it was 1.09; in experiment [5], 0.237; in experiment [6] it was 0.0088; in experiment [7] it was 0.199. The composite z-score is -0.561 in experiment [8], 1.71 in experiment [9] and 0.775 in experiment [10]. The compound further came in with a z-score in [2] of -0.489.

In the case of `C=CCNC(=O)[C@H]1[C@@H]2C(=O)O[C@@H](c3ccccc3)[C@@H](c3ccccc3)N2[C@@H](c2ccc(O)cc2)[C@]12C(=O)N(C(=O)OCCOC)c1ccc(C#Cc3ccc(OC)cc3)cc12`, the composite z-score in experiment [1] was 1.33; in experiment [3] it was 0.254; in experiment [4] it was 1.38; in experiment [5], -0.0807; in experiment [6] it was -0.001; in [7], 0.229. Besides, the composite z-score in experiment [8] was -0.477; in experiment [9], 0.42; in experiment [10], 0.286. The compound also had a z-score in [2] of -1.09.

`CCOC(=O)C1=CCC(c2ccncc2)N(S(=O)(=O)c2ccc(C)cc2)C1` (stereo not given): the composite z-score was 1.47 in experiment [1]; 0.502 in experiment [3]; 1.61 in experiment [4]; 0.276 in [5]; -0.0125 in experiment [6]; -0.154 in [7]. Moreover, the composite z-score in experiment [8] is -0.389; in experiment [9] it was 2.15; in experiment [10] it was 0.842. Moreover, the z-score in experiment [2] was -2.8.

Consider `C=CCOC(=O)[C@@H]1[C@H]2C(=O)O[C@H](c3ccccc3)[C@H](c3ccccc3)N2[C@H](c2ccc(OCCOC(=O)[C@@H]3C[C@@H]4C(=O)N[C@@H](CC(C)C)C(=O)N4[C@@H]3c3ccc(O)cc3)cc2)[C@@]12C(=O)Nc1ccc(I)cc12`, for which the composite z-score is 1.39 in experiment [1]; 1.26 in experiment [3]; 0.751 in experiment [4]; 0.289 in [5]; -0.263 in experiment [6]; -0.0793 in experiment [7]. For the same compound, the composite z-score in experiment [8] is 1.12; in experiment [9], -0.107; in experiment [10], 1.44. In addition, the z-score in [2] is -0.432.

For the compound `COc1ccc([Si](C)(C)[C@H]2[C@H](CC(=O)N(CCO)Cc3ccccc3)O[C@@]3(C(=O)N(Cc4cccc(N5CCCCC5=O)c4)c4ccccc43)[C@@H]2C)cc1`, the composite z-score in [1] was 0.558; in [3], 0.384; in experiment [4] it was -0.0075; in [5], 0.117; in experiment [6], -0.147; in experiment [7] it was 0.235. The composite z-score in experiment [8] is -0.0863; in [9], -0.0746; in experiment [10], 0.595. This compound displayed a z-score in experiment [2] of -4.06.

Regarding `CCOC(=O)C=C1C[C@@H](c2cccc([N+](=O)[O-])c2)O[C@@H](c2cccc([N+](=O)[O-])c2)O1`, the composite z-score in experiment [1] was determined as 0.478; in [3], 0.584; in [4], 1.68; in experiment [5] it was 0.966; in [6], 0.0289; in experiment [7], 0.317. The composite z-score in experiment [8] was found to be 1.64; in experiment [9], 0.785; in [10], 1.05. In experiment [2], this compound registered a z-score of -1.96.

With `O=C/C=C/c1ccc(-c2ccccc2)cc1`, the composite z-score in experiment [1] is -1.06; in experiment [3], 0.435; in experiment [4], -0.501; in [5], -0.524; in [6], -0.129; in experiment [7], -0.341. The composite z-score was -0.739 in [8], -0.0833 in experiment [9] and 0.27 in experiment [10]. This compound displayed a z-score in experiment [2] of 0.861.

`C#CCN(C(=O)OC(C)(C)C)[C@H](CO)c1ccccc1`: the composite z-score in [1] is 0.486; in experiment [3], 0.353; in [4] it was -0.528; in [5], -0.964; in experiment [6], -0.18; in experiment [7], -0.138. Moreover, the figures for the composite z-score in experiment [8], in [9] and in [10] were -0.141, 0.391 and 0.0876, respectively. This compound also had a z-score in experiment [2] of 0.712.

`COc1cccc(C)c1NC(=O)O[C@H]1[C@H](OC(=O)Nc2ccccc2)[C@@H](OC(=O)Nc2ccccc2)[C@@H](OC)O[C@@H]1CO`: the composite z-score is 1.52 in experiment [1]; 0.508 in experiment [3]; 1.13 in experiment [4]; -0.271 in experiment [5]; 0.0321 in experiment [6]; 0.157 in [7]. In addition, the composite z-score in [8] was determined as 0.0023; in experiment [9], 2.17; in experiment [10], 1.31. The z-score in experiment [2] is -2.72.

In the case of `O=C(N1CCOCC1)[C@]1(CCS(=O)(=O)c2ccccc2)N=C(c2ccc(OCCCO)cc2)O[C@@H]1c1ccccc1`, the composite z-score is 0.794 in experiment [1]; -0.685 in experiment [3]; 1.52 in experiment [4]; 1.14 in [5]; -0.0445 in experiment [6]; 0.123 in [7]. The composite z-score in experiment [8] is -0.087; in experiment [9], 2.3; in [10], 1.82. The compound further showed a z-score in [2] of -0.954.

Consider `COC(=O)[C@@]1(Cc2ccccc2)[C@H]2c3cc(C(=O)N(C)C)n(CCF)c3C[C@H]2CN1C(=O)c1ccccc1`, for which the composite z-score in experiment [1] was 0.233; in experiment [3], -0.555; in experiment [4], 2.8; in experiment [5], 1.31; in [6] it was -0.0118; in [7] it was -0.305. Also, the composite z-score is -0.52 in experiment [8], 3.08 in [9] and 1.43 in experiment [10]. The compound also gave a z-score in experiment [2] of -1.66.

`Cc1ccc(S[C@]2(C(=O)NCc3ccccc3)CC(=O)N(Cc3ccccc3C(F)(F)F)[C@@H]2c2ccc(CO)cc2I)cc1`: the composite z-score in [1] is -0.565; in [3], -0.916; in [4], -0.348; in experiment [5], 0.549; in experiment [6], -0.124; in experiment [7] it was -0.334. Also, the results for the composite z-score in experiment [8], in experiment [9] and in experiment [10] were 0.389, 0.662 and -0.593, respectively. This compound came in with a z-score in [2] of -1.64.

On to `COCCOC(=O)N1C(=O)[C@@]2(c3cc(C#CC4=CCCCC4)ccc31)[C@H](c1ccc(O)cc1)N1[C@H](c3ccccc3)[C@H](c3ccccc3)OC(=O)[C@H]1[C@@H]2C(=O)N1CCc2cc(OC)c(OC)cc2C1`, for which the composite z-score in [1] was 1.06; in experiment [3], -0.231; in experiment [4] it was 1.12; in experiment [5] it was 0.516; in experiment [6], -0.0332; in experiment [7], 0.0796. For the same compound, the values for the composite z-score in experiment [8], in experiment [9] and in [10] were 0.453, 2.23 and 0.924, respectively. The compound further yielded a z-score in experiment [2] of -0.993.

Consider `CC(C)[Si]1(C(C)C)OCc2cc(-c3ccc(-c4ccc(Cl)c(Cl)c4)o3)nc(-c3ccc(Oc4ccccc4)cc3)c21`, for which the composite z-score in experiment [1] is -1.76; in experiment [3], -1.44; in experiment [4] it was -0.168; in experiment [5] it was 0.698; in experiment [6] it was -0.265; in experiment [7] it was -0.243. Besides, the composite z-score was -0.132 in experiment [8], -1.22 in experiment [9] and -1.55 in [10]. The compound also gave a z-score in [2] of -0.105.

For the compound `CN1C(=O)C2C=CC(C(O)COCc3ccccc3)N(Nc3ccc([N+](=O)[O-])cc3[N+](=O)[O-])C2C1=O` (stereo not given), the composite z-score in experiment [1] is 0.826; in experiment [3], -0.759; in experiment [4], -0.528; in experiment [5], -0.626; in [6], 0.173; in experiment [7] it was -0.328. Also, the composite z-score in [8] was 0.702; in experiment [9], 0.503; in experiment [10], 0.814. Further, in experiment [2], the z-score was -0.295.

Turning to `C=C(COC)C(=O)CC[C@H](OC(C)=O)c1ccc(CO)o1`, the composite z-score is -1.05 in [1]; 0.451 in experiment [3]; 0.44 in [4]; -1.07 in experiment [5]; -0.152 in experiment [6]; -0.0709 in experiment [7]. The composite z-score in experiment [8] was -0.273; in experiment [9], -0.534; in experiment [10], 0.706. For the same compound, in experiment [2], the z-score is 0.272.

Turning to `[N-]=[N+]=NCc1ccccc1[C@H]1OC(c2ccc(OCCCO)cc2)=N[C@@]1(CCS(=O)(=O)c1ccccc1)C(=O)O`, the composite z-score in experiment [1] is 0.746; in experiment [3], -0.266; in [4], 0.461; in experiment [5], -0.331; in experiment [6], -0.15; in [7], -0.156. The figures for the composite z-score in experiment [8], in [9] and in experiment [10] were -0.246, 0.703 and -0.553, respectively. Besides, the z-score in experiment [2] is -1.98.
